Results as given in PubChem BioAssay (NCATS).
Results filed as inconclusive are left out. Active and inactive are the calls of the source. Calls follow the shape of the dose curve; as a rule, active = well fitted inhibition curve with a large enough effect; inconclusive = small, poorly fitted or top-dose-only effect; inactive = flat fitted curve, though single readings scatter.

What was measured:
Experiment in all cases: qHTS profiling for inhibitors of Plasmodium falciparum proliferation (AID 504749); also: nearly all actives have a fitted effect of over 60% in size
Conditions in all cases: P. falciparum in erythrocytes, SYBR Green DNA, 72 h; series mostly up to 28.7 µM
CP325 = test system: CP325
How it was run: (§1)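 Fluorescence of SYBR Green-bound parasite DNA, read at 485/535 nm, served as the growth measure. Infected erythrocytes were cultured with compound 72 h; artemisinin (0.29 uM) and DMSO wells defined the normalization range.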

CP329 = test system: CP329
How it was run: as §1

CP335 = test system: CP335
How it was run: as §1

DFO2036 = test system: DFO2036
How it was run: as §1

DIV14 = test system: DIV14
How it was run: as §1

DIV17 = test system: DIV17
How it was run: as §1

DIV30 = test system: DIV30
How it was run: as §1

Dd2 = test system: Dd2
How it was run: as §1

ECU = test system: ECU
How it was run: as §1

FAB9 = test system: FAB9
How it was run: as §1

Measured: Potency

O=Cc1ccccc1C=O
inactive: all assays above

CCCCC(CC)COC(=O)c1ccccc1O (stereo not given)
inactive: all assays above

O=C(O)COc1nn(Cc2ccccc2)c2ccccc12
inactive: all assays above

CCn1cc(C(=O)O)c(=O)c2cnc(N3CCNCC3)nc21
inactive: all assays above

CC[C@@]1(c2ccccc2)NC(=O)N(C)C1=O
inactive: all assays above

CC12CCC(CC1)C(C)(C)O2
inactive: all assays above

CCOc1ccc2ccccc2c1C(=O)N[C@@H]1C(=O)N2[C@@H]1SC(C)(C)[C@@H]2C(=O)O
inactive: all assays above

O=c1[nH]c(=O)c2[nH]c(=O)[nH]c2[nH]1
inactive: all assays above

O=c1cc[nH]c(=S)[nH]1
inactive: all assays above

CC1=C(CC(=O)O)c2cc(F)ccc2/C1=C\c1ccc(S(C)=O)cc1 (stereo not given)
inactive: all assays above

C[C@H]1O[C@@H](n2cc(F)c(=O)[nH]c2=O)[C@H](O)[C@@H]1O
inactive: all assays above

O=c1cc[nH]c(=O)[nH]1
inactive: all assays above

OCC(O)CN1CCN(c2ccccc2)CC1 (stereo not given)
inactive: all assays above

O=C(O)CN1C(=O)c2cccc3cccc(c23)C1=O
inactive: all assays above

CCN(CC)CCNC(=O)c1cc(Cl)c(N)cc1OC
inactive: all assays above

CCCc1c(OCCCCc2nn[nH]n2)ccc(C(C)=O)c1O
inactive: all assays above

[O-][n+]1cccc(CO)c1
inactive: all assays above

O=C1c2c(O)cccc2Cc2cccc(O)c21
inactive: all assays above

O=S(=O)(O)c1cc(I)c(O)c2ncccc12
inactive: all assays above

CCOC(=O)c1ccc(O)cc1
inactive: all assays above

Cc1cc(CC(=O)O)n(C)c1C(=O)c1ccc(Cl)cc1
inactive: all assays above

CC(O)COc1ccccc1 (stereo not given)
inactive: all assays above

COc1cc2[nH]c(=O)[nH]c(=O)c2cc1OC
inactive: all assays above

Cn1c(=O)c2c(ncn2CC2OCCO2)n(C)c1=O
inactive: all assays above

O=S(=O)(O)NC1CCCCC1
inactive: all assays above

CC1(C)[C@@H]2CC[C@@]1(C)C(=O)C2
inactive: all assays above

NC(CSCC(=O)O)C(=O)O (stereo not given)
inactive: all assays above

CCCCOC(=O)c1ccc(O)cc1
inactive: all assays above

CC1=C(/C=C/C(C)=C/C=C/C(C)=C/C(=O)O)C(C)(C)CCC1
inactive: all assays above

Cc1cccc(Nc2cc(Cl)nc(SCC(=O)O)n2)c1C
inactive: all assays above

O=c1cc(CO)occ1O
inactive: all assays above

N[C@@H](CSCCCO)C(=O)O
inactive: all assays above

NC(=O)NNc1ccccc1
inactive: all assays above

CC(=O)Nc1ccc(/C=N/NC(N)=S)cc1
inactive: all assays above

C[C@H](N)[C@H](O)c1cccc(O)c1
inactive: all assays above

CCCCCCCCCCCCCCCC(=O)NCCO
inactive: all assays above

Cc1cccc(C)c1NC(=O)CN(CC(=O)O)CC(=O)O
inactive: all assays above

CC(=O)Oc1ccc(C2(c3ccc(OC(C)=O)cc3)C(=O)Nc3ccccc32)cc1
inactive: all assays above

CCOC(=O)[C@H](CCc1ccccc1)N[C@@H](C)C(=O)N1C(=O)N(C)C[C@H]1C(=O)O
inactive: all assays above

O=C(Oc1ccccc1C(=O)O)c1ccccc1O
inactive: all assays above

O=C(O)c1ccccc1-c1ccc(C(F)(F)F)cc1
inactive: all assays above

O=C1OC(OC(=O)c2cccnc2Nc2cccc(C(F)(F)F)c2)c2ccccc21 (stereo not given)
inactive: all assays above

CCC(=O)c1ccc(O)cc1
inactive: all assays above

COc1ccccc1O
inactive: all assays above

Oc1cn2c(n1)Nc1ccc(Cl)c(Cl)c1C2
inactive: all assays above

O=C1NS(=O)(=O)c2ccccc21
inactive: all assays above

COc1ccc(S(=O)(=O)Nc2nnc(CC(C)C)s2)cc1
inactive: all assays above

CCCOC(=O)c1ccccc1
inactive: all assays above
